Bioassay records as filed in PubChem BioAssay.
Pf growth 48h: inhibits P. falciparum growth in the first generation, 48 h; P. falciparum luciferase growth in erythrocytes, 48 h; Potency, µM (series often up to 28.7 µM), actives largely listed as inhibitors; 310,000 compounds, 5.9% hits
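Cell-based growth assay: transgenic P. falciparum expressing firefly luciferase, cultured in red cells within RPMI 1640 containing 0.5% w/v Albumax, 24 mM bicarbonate and gentamycin. A drop in luciferase activity indicates inhibition.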
Pf growth 96h: inhibits malaria parasite growth, 96 h | P. falciparum luciferase reporter growth, 96 h | Potency, µM (top dose mostly 28.7 µM), usual class: inhibitors | 320,000 compounds, 6.9% hits | AID 504834
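Two-generation exposure (96 h) targets delayed-death phenotype. Reporter parasites carrying integrated firefly luciferase, in red cells at 2% hematocrit and 0.05% parasitemia final, kept at 37 C, 5% CO2; luminescence loss indicates inhibition.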
LASV entry inh: Lassa virus entry inhibition; Lassa virus pseudotype entry inhibition, cell reporter; Potency, µM (doses to about 37.9 µM), most hits filed as inhibitors; 300,000 compounds, 1.2% hits; calls by dose curve; tested in HEK293 cells; further: nearly all actives have a fitted effect of over 50% in size
Marburg entry inh: Marburg virus entry inhibition; Marburg virus pseudotyped entry inhibition, cell reporter; Potency, µM (top dose mostly 37.8 µM), actives largely listed as inhibitors; 300,000 compounds, 1.8% hits; AID 540276; calls by dose curve; tested in HEK293 cells
CHX counter-1: counter-screen hit for Shiga toxin inhibitors, cycloheximide; AID 2314; 300,000 compounds, 12% hits; max response, %; cell reporter, cycloheximide protein synthesis inhibition counterscreen; in the data active means max response mostly above about 13%, no sharp cut-off; inactive means mostly below about 14%; further: read at 38.3 µM for the half of the compounds with a filed dose
Shiga inhibitor: Shiga toxin inhibition. Vero cells, Shiga toxin protein synthesis inhibition reporter. 290,000 compounds, 9.2% hits. inhibition, % at 38.7 µM. AID 2315; in the data active means inhibition mostly above about 28%, no sharp cut-off; inactive means mostly below about 43%
CHX counter-2: protein synthesis counter-screen activity for Shiga toxin hits. Potency, µM (top dose mostly 38.3 µM), actives largely listed as activators. Cycloheximide counterscreen, protein synthesis reporter, Shiga toxin assay. shares compounds with Shiga inhibitor. 510 compounds, 3% hits; calls by dose curve
Numbers stand for hits; i = inactive; ? = inconclusive; nt = no result shown. Sampled rows, rich in hits. Any-hit rate of the full collection: about 19%. Unless noted, the call rests on the fitted dose curve; in most records, active means well fitted inhibition curve with a large enough effect; inconclusive means small, poorly fitted or top-dose-only effect, or another doubt; inactive means no such curve, though single readings can be large or run the other way.

SMILES	Pf growth 48h	Pf growth 96h	LASV entry inh	Marburg entry inh	CHX counter-1	Shiga inhibitor	CHX counter-2
Cc1ccc(NC(=O)/C=C\C(=O)N(c2ccc(C(C)C)cc2)C(C(=O)NCc2ccco2)c2ccc(F)cc2)cc1 (stereo unspecified)	nt	nt	i	nt	nt	nt	nt
O=C(Cc1cccs1)Nc1ccc(-c2nnc(-c3ccco3)o2)cc1	i	i	i	i	i	49	?
NS(=O)(=O)c1ccc(CCNC(=O)c2ccc(NC3=NC4CS(=O)(=O)CC4S3)cc2)cc1 (stereo unspecified)	i	i	i	i	i	114	i
Nc1cc(N)nc(SCC(=O)Nc2ccc(Br)cc2Cl)n1	i	nt	i	?	i	48	?
O=C(CCC(=O)OCc1cccc([N+](=O)[O-])c1)Nc1ccccc1Cl	i	i	i	i	i	i	nt
O=C(Nc1cccc(Cl)c1)N1CCSc2ccccc21	nt	nt	i	nt	nt	nt	nt
Cc1cc(C)c(NC(=O)c2cccc3c2C(=O)N(C2CCCCC2)C3)c(C)c1	i	i	nt	nt	i	i	nt
O=C(NCC(=O)N(CCc1ccccc1)C(C(=O)NC1CCCCC1)c1ccncc1)c1ccco1 (stereo unspecified)	?	i	i	i	i	i	nt
O=C(/C=C/C#Cc1cccc(NS(=O)(=O)c2ccccc2)c1)NO	nt	nt	nt	nt	i	65	i
COc1ccc(C(NC(=O)CN2CCCCCC2)c2ccc(OC)cc2)cc1	?	?	i	?	i	i	nt
O=C(NCc1ccncc1)C(F)(F)C(F)(F)C(=O)NCc1ccncc1	i	i	i	i	i	i	nt
COc1ccc(C)cc1NC(=O)c1ccc(S(=O)(=O)N2CCCCC2)cc1	?	i	i	i	i	25	i
CC1CCN(C(=O)NC(=O)c2ccc(Cl)cc2)CC1	i	i	?	i	i	i	nt
CCS(=O)(=O)c1ccc2oc(Nc3ccc(OC)cc3)nc2c1	i	i	i	i	i	i	nt
COCCCNC(=O)NC(=O)c1ccccc1	i	i	i	?	i	18	i
NC(=O)Cc1ccc(C(=O)c2ccccc2F)s1	i	i	i	i	i	38	i
O=C1Cc2cc([N+](=O)[O-])ccc2N1c1c(Cl)cccc1Cl	4.7µM	i	i	?	i	64	i
CC(Sc1ccc2c(c1)OCCO2)C(=O)Nc1ccc2c(c1)OCO2 (stereo unspecified)	i	i	i	i	i	i	nt
O=C(CN1C(=O)CN=C(c2ccccc2)c2ccccc21)NCc1ccco1	i	?	i	i	i	44	i
O=C(COc1ccc(Br)cc1CNCCc1ccccc1)NCc1ccccc1	?	?	nt	nt	i	40	i
CC(=O)c1ccccc1Oc1ncnc(N)c1[N+](=O)[O-]	i	i	nt	nt	i	29	i
COc1cccc(Nc2nc(NCCO)c3ccccc3n2)c1	nt	i	i	?	i	50	i
O=C(COc1ncnc2ccccc12)NCCC1=CCCCC1	i	i	i	i	i	41	i
COc1ccc(CCN(Cc2cc3cc(C)ccc3[nH]c2=O)C(C)=O)cc1OC	i	i	nt	nt	i	i	nt
COC(=O)C(O)(c1ccc(N(C)S(=O)(=O)c2ccccc2)cc1)C(F)(F)F (stereo unspecified)	i	?	?	i	i	84	?
SMILES	Pf growth 48h	Pf growth 96h	LASV entry inh	Marburg entry inh	CHX counter-1	Shiga inhibitor	CHX counter-2
CC(C)c1nnc(NC(=O)CSc2nc3ccccc3s2)s1	i	nt	i	i	i	50	i
C=CCNc1sc(C(=O)c2ccccc2)c(N)c1-c1nc2ccccc2s1	?	?	?	?	i	73	?
CCn1cc(C(=O)NCCCOC)c(=O)c2cc(S(=O)(=O)N(C)C3CCCCC3)ccc21	?	i	i	i	i	i	nt
Cc1ccc(Cl)cc1NC(=O)COC(=O)c1ccc(COc2ccc3c(C)cc(=O)oc3c2)cc1	i	i	i	i	i	39	i
CNCCC(=O)N1c2ccccc2CCc2ccc(NC(=O)OC)cc21	i	i	nt	nt	i	i	nt
CC(=O)Nc1cccc(S(=O)(=O)N2CCCCCC2)c1	i	i	i	i	i	i	nt
CCOC(=O)c1ccc(NC(=O)Nc2ccn(C)n2)cc1	i	i	i	i	i	47	?
Cc1ccccc1-c1nnc(SCC#N)o1	i	i	i	?	i	33	i
Cc1sc(NC(=O)CCCC(=O)O)c(C(N)=O)c1-c1ccccc1	i	i	?	?	i	74	?
O=C(O)c1ccn(Cn2cnc3ccccc32)n1	i	i	i	i	i	27	i
CCOc1ccc(C2C(C(=O)c3ccc(C)o3)=C(O)C(=O)N2CCN2CCOCC2)cc1OC (stereo unspecified)	i	i	i	i	i	i	nt
COC(=O)CCCNC(=O)c1ccc2[nH]c(C)c(C)c2c1	i	i	i	i	i	i	nt
Cc1cc2n(n1)SC(Nc1cc(Cl)ccc1Cl)N2 (stereo unspecified)	i	i	i	i	i	35	i
Cc1ccc(NC(=O)c2cc(S(=O)(=O)N3CCCCC3)ccc2N2CCOCC2)cc1F	12µM	nt	?	?	i	31	i
Cc1ccc(N(CC(=O)N2CCOCC2)S(C)(=O)=O)cc1Cl	i	?	nt	nt	i	i	nt
Cc1ccc(CN2CCSc3ccc(C(=O)NCC4CCCO4)cc32)cc1 (stereo unspecified)	?	?	nt	nt	i	i	nt
O=C(NCCc1csc(-c2cccnc2)n1)c1ccc(Cl)cc1	i	?	nt	nt	i	21	?
O=C(Nc1ccnn1C1CCN(C2CCC2)CC1)c1ccccc1Cl	i	i	i	i	i	i	nt
O=C(O)CCCN1C(=O)/C(=C\c2ccc(-c3nc4ccccc4s3)o2)SC1=S	?	?	nt	nt	i	i	nt
O=C(O)c1cc(-c2ccc3ccccc3n2)nc2ccccc12	i	i	?	?	i	i	nt
COc1ccc(S(=O)(=O)N2CCCC2C(=O)Nc2nc3c(s2)CCCC3)cc1 (stereo unspecified)	?	i	i	?	i	i	nt
CCOc1cc(S(=O)(=O)N2CCN(Cc3ccccc3)CC2)ccc1Br	i	i	i	i	i	136	i
CCC(=O)N1CCN(c2ccccc2NC(=O)c2ccc([N+](=O)[O-])o2)CC1	?	i	i	?	i	55	?
CCN(CC)S(=O)(=O)c1ccc(C)c(NC(=O)COC(=O)C=C(C)C)c1	i	i	nt	nt	i	i	nt
COc1ccc(C2=NOC(C(=O)NC(C)C)C2)cc1 (stereo unspecified)	i	?	i	i	i	26	i
SMILES	Pf growth 48h	Pf growth 96h	LASV entry inh	Marburg entry inh	CHX counter-1	Shiga inhibitor	CHX counter-2
O=C(Cn1nnc(-c2ccc(NC(=O)c3ccccc3F)cc2)n1)NCc1ccc(F)cc1	i	i	nt	nt	i	i	nt
CCOC(=O)C1CCCN(C(=O)c2cc(Nc3ccc(OC)c(OC)c3)nc3ccccc23)C1 (stereo unspecified)	?	?	i	11µM	i	38	i
Cn1nnc2c(N3CCN(c4ccccc4Cl)CC3)ncnc21	nt	nt	i	nt	nt	nt	nt
COc1ccccc1CNc1nc2ccccc2n1CCN1CCCCC1	?	?	i	?	i	66	i
O=C(NCc1ccccc1)C1CCCC1	?	i	nt	nt	i	21	i
CCOCCCn1c(=NC(C)=O)c(C#N)cc2c(=O)n3ccccc3nc21	i	i	i	i	i	i	nt
O=c1[nH]c(CN2CCN(c3ccccc3Cl)CC2)nc2ccsc12	i	?	i	i	i	i	nt
